Test results reported in PubChem BioAssay AID651739 (Broad Institute, 2012).
Out of some 5,600 compounds screened, about 4,100 (73%) were called active. Inconclusive results (about 4%) are left out. The set was probably picked from earlier hits. The list is a sample of the results. Unmarked numbers belong to inactive results.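 The calls were made as follows: active = mean replicate inhibition above about 95% and at least 55% of replicates individually reaching it (limit read from the data); inconclusive = only one of the two criteria is met; inactive = neither criterion is met.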

Assay: T. cruzi intracellular proliferation inhibitors, confirmation, cell-based, NIH3T3 host, beta-gal parasite, luminescence, cherry-pick (AID 651739)
Details: T. cruzi beta-gal in NIH3T3, GalScreen luminescence, 90 h; at 8.35 µM; stronger effect = higher value

| Structure (SMILES) | inhibition |
| --- | --- |
| C[C@@H]1CN([C@@H](C)CO)S(=O)(=O)c2ccc(-c3ccncc3)cc2O[C@@H]1CN(C)C(=O)Nc1ccc(F)cc1 | 100% (active) |
| O=C(CN1CCOCC1)N1CCCCN2[C@@H](CO)[C@H](c3ccc(/C=C/c4ccccc4)cc3)[C@@H]2C1 | 99.6% (active) |
| Cc1cccc(-c2ccc([C@@H]3[C@@H](CO)N4CCCCN(S(=O)(=O)c5cccs5)C[C@H]34)cc2)c1 | 106% (active) |
| O=C(Nc1cc(F)ccc1F)N1CCCCN2[C@H](CO)[C@@H](c3ccc(-c4cncnc4)cc3)[C@H]2C1 | 55.4% |
| CC(C)CC#Cc1ccc2c(c1)O[C@H](CN(C)S(=O)(=O)c1cccc(F)c1)[C@@H](C)CN([C@@H](C)CO)S2(=O)=O | 88.4% |
| CC(C)CC#Cc1ccc2c(c1)O[C@H](CN(C)Cc1cccnc1)[C@H](C)CN([C@@H](C)CO)S2(=O)=O | 98.7% (active) |
| C[C@@H]1CN([C@H](C)CO)C(=O)c2cc(NC(=O)Nc3ccc(F)cc3)ccc2O[C@@H](C)CCCCO[C@H]1CN(C)Cc1ccc(Cl)c(Cl)c1 | 98.3% (active) |
| O=C(Nc1ccc(-c2ccccc2)cc1)[C@H]1[C@H](CO)[C@H]2Cn3c(cccc3=O)[C@H]2N1CC1CC1 | 101% (active) |
| COc1ccc(-c2ccc([C@H]3[C@H]4CN(C(=O)c5ccc6c(c5)OCO6)CCCCN4[C@H]3CO)cc2)cc1 | 106% (active) |
| O=S(=O)(Cc1ccccc1)N1CCCCN2[C@@H](CO)[C@H](c3ccc(-c4cccnc4)cc3)[C@@H]2C1 | 97.7% (active) |
| COc1ccc(-c2ccc3c(c2)[C@@H]2[C@@H](CCN2C(=O)Cc2ccccn2)[C@H](CO)N3C)cc1 | 108% (active) |
| C[C@@H]1CCCCO[C@H](CN(C)Cc2ccccc2)[C@H](C)CN([C@H](C)CO)C(=O)c2cc(NS(=O)(=O)c3ccc(Cl)cc3)ccc2O1 | 99.5% (active) |
| C[C@@H]1CCCCO[C@@H](CN(C)S(=O)(=O)c2ccc(Cl)cc2)[C@H](C)CN([C@@H](C)CO)C(=O)c2cc(NC(=O)Cc3ccccc3)ccc2O1 | 108% (active) |
| C[C@H]1CCCCO[C@H](CN(C)S(=O)(=O)c2ccc(Cl)cc2)[C@@H](C)CN([C@@H](C)CO)C(=O)c2cc(NC(=O)Nc3ccc4c(c3)OCO4)ccc2O1 | 103% (active) |
| CC(C)C#Cc1ccc([C@H]2[C@H](CO)N3CCCCN(C(=O)NC(C)C)C[C@@H]23)cc1 | 103% (active) |
| C[C@@H]1CN([C@H](C)CO)C(=O)c2cc(NS(=O)(=O)c3cccs3)ccc2O[C@@H](C)CCCCO[C@@H]1CN(C)S(=O)(=O)c1ccc(Cl)cc1 | 101% (active) |
| C[C@H](CO)N1C[C@H](C)[C@@H](CN(C)S(=O)(=O)c2ccc(F)cc2)Oc2cc(C3=CCCC3)ccc2S1(=O)=O | 94.1% |
| CC(=O)N1[C@H](CNC(=O)C2CC2)[C@@H](c2ccc(-c3cccc(F)c3)cc2)[C@@H]1CO | 19.2% |
| C[C@H](CO)N1C[C@H](C)[C@H](CN(C)S(=O)(=O)c2ccc(F)cc2)OCCCC[C@H](C)Oc2ccc(NS(=O)(=O)c3ccc(Cl)cc3)cc2C1=O | 92.1% |
| C[C@H]1CN([C@@H](C)CO)C(=O)c2cccc(NS(=O)(=O)c3cn(C)cn3)c2O[C@@H]1CN(C)CC1CCCCC1 | 46.2% |
| CCC(=O)N1CCCCN2[C@H](C1)[C@@H](c1ccc(/C=C/c3ccccc3)cc1)[C@@H]2CO | 102% (active) |

| Structure (SMILES) | inhibition |
| --- | --- |
| C[C@@H]1CN([C@@H](C)CO)S(=O)(=O)c2ccc(C#Cc3ccc(F)cc3)cc2O[C@H]1CN(C)C(=O)c1ccccn1 | 108% (active) |
| C[C@@H]1CCCCO[C@H](CN(C)S(=O)(=O)c2ccc(Cl)cc2)[C@H](C)CN([C@@H](C)CO)C(=O)c2cc(NS(=O)(=O)c3cccs3)ccc2O1 | 105% (active) |
| O=C(Nc1ccc2c(c1)[C@@H]1C[C@H](CC(=O)N3CCOCC3)O[C@@H](CO)[C@@H]1O2)c1ccc2c(c1)OCO2 | 13.5% |
| C[C@@H]1CN([C@@H](C)CO)C(=O)c2cc(NC(=O)Nc3ccc4c(c3)OCO4)ccc2O[C@@H]1CN(C)Cc1ccc(Oc2ccccc2)cc1 | 101% (active) |
| CCCC#Cc1ccc2c(c1)O[C@H](CN(C)C(=O)CC)[C@@H](C)CN([C@H](C)CO)S2(=O)=O | 99.3% (active) |
| Cc1noc(C)c1S(=O)(=O)N(C)C[C@H]1Oc2ccc(N(C)C)cc2CC(=O)N([C@H](C)CO)C[C@@H]1C | -37.8% |
| C[C@@H]1CN([C@H](C)CO)S(=O)(=O)c2ccc(C#Cc3ccncc3)cc2O[C@@H]1CN(C)S(=O)(=O)c1ccc(F)cc1 | 70.2% |
| C[C@H](CO)N1C[C@H](C)[C@H](CN(C)C(=O)Nc2cccc3ccccc23)Oc2ncc(C#Cc3ccccc3)cc2C1=O | 99.9% (active) |
| O=S(=O)(Cc1ccccc1)N1CCCCN2[C@@H](CO)[C@@H](c3ccc(-c4ccc(F)cc4)cc3)[C@@H]2C1 | 96.2% (active) |
| C[C@@H]1CN([C@H](C)CO)S(=O)(=O)c2ccc(-c3cccc(C#N)c3)cc2O[C@@H]1CN(C)C(=O)Nc1ccccc1F | 86.6% |
| C[C@H](CO)N1C[C@H](C)[C@H](CN(C)Cc2cccnc2)Oc2cc(C#CC3CCCC3)ccc2S1(=O)=O | 108% (active) |
| C[C@@H]1CCCCO[C@H](CN(C)Cc2ccccc2)[C@@H](C)CN([C@@H](C)CO)C(=O)c2cc(NC(=O)Nc3ccc(F)cc3)ccc2O1 | 101% (active) |
| C[C@H](CO)N1C[C@H](C)[C@@H](CN(C)Cc2ccc(C(F)(F)F)cc2)OCCCC[C@H](C)Oc2ccc(NC(=O)C3CCCCC3)cc2C1=O | 98.1% (active) |
| C[C@H](CO)N1C[C@H](C)[C@H](CN(C)C(=O)Nc2ccc(C(F)(F)F)cc2)OCCCC[C@H](C)Oc2ccc(NC(=O)C3CCCCC3)cc2C1=O | 109% (active) |
| COc1ccc(S(=O)(=O)N2CCCCN3[C@H](CO)[C@@H](c4ccc(C#CC(C)C)cc4)[C@H]3C2)cc1 | 109% (active) |
| COc1ccccc1C#Cc1ccc([C@@H]2[C@H](CO)N3CCCCN(C(=O)C4CC4)C[C@@H]23)cc1 | 103% (active) |
| Cc1ccc(S(=O)(=O)Nc2ccc3c(c2)C(=O)N([C@@H](C)CO)C[C@@H](C)[C@H](CN(C)C(=O)Nc2cccc4ccccc24)OCCCC[C@H](C)O3)cc1 | 97.1% (active) |
| CN1C(=O)c2cc(NC(=O)c3cnccn3)ccc2OC[C@@H]2O[C@H](CC(=O)N[C@@H]3CCN(Cc4ccccc4)C3)CC[C@@H]21 | 99.8% (active) |
| C[C@@H]1CN([C@@H](C)CO)C(=O)c2cc(NC(=O)C3CCCCC3)ccc2O[C@@H](C)CCCCO[C@H]1CN(C)Cc1ccncc1 | 97.3% (active) |
| C/C=C/c1ccc([C@H]2[C@H]3CN(S(=O)(=O)c4ccccc4)CCCCN3[C@H]2CO)cc1 | 105% (active) |
| O=C(c1cccc(F)c1)N1CC[C@@H]2[C@@H](CO)Nc3ccc(C#Cc4cccc(F)c4)cc3[C@@H]21 | 106% (active) |

| Structure (SMILES) | inhibition |
| --- | --- |
| CN1C(=O)c2cc(NC(=O)Nc3ccccc3F)ccc2OC[C@H]2O[C@H](CC(=O)NCc3ccc(-c4ccccc4)cc3)CC[C@H]21 | 108% (active) |
| COc1ccc(NC(=O)N(C)C[C@@H]2Oc3c(NC(=O)NC4CCCCC4)cccc3C(=O)N([C@@H](C)CO)C[C@@H]2C)cc1 | 51.2% |
| O=C(C[C@@H]1C[C@H]2c3cc(NC(=O)C4CCC4)ccc3O[C@H]2[C@@H](CO)O1)NCc1ccc2c(c1)OCO2 | 12.6% |
| COc1ccc(NC(=O)Nc2ccc3c(c2)C(=O)N([C@H](C)CO)C[C@H](C)[C@H](CN(C)S(=O)(=O)c2ccc(Cl)cc2)OCCCC[C@H](C)O3)cc1 | 104% (active) |
| C[C@H](O)C#Cc1ccc([C@H]2[C@H]3CN(S(=O)(=O)Cc4ccccc4)CCCCN3[C@H]2CO)cc1 | 72.1% |
| C[C@H]1CN([C@@H](C)CO)S(=O)(=O)c2ccc(C#CC3CCCC3)cc2O[C@@H]1CN(C)C(=O)c1cccc(F)c1 | 96.6% (active) |
| CN1c2ccc(-c3ccccc3)cc2[C@H]2[C@H](CCN2C(=O)Cc2ccccn2)[C@H]1CO | 88.9% |
| Cc1ccc(S(=O)(=O)N(C)C[C@@H]2Oc3ncc(-c4cc5ccccc5o4)cc3C(=O)N([C@H](C)CO)C[C@@H]2C)cc1 | 105% (active) |
| CNC[C@H]1OCCCC[C@@H](C)Oc2ccc(NS(C)(=O)=O)cc2C(=O)N([C@H](C)CO)C[C@H]1C | -10.3% |
| O=C(c1ccc(F)cc1)N1CCCCN2[C@H](C1)[C@@H](c1ccc(C#CC3(O)CCCC3)cc1)[C@@H]2CO | 45.9% |
| C[C@H]1CCCCO[C@@H](CN(C)C(=O)NC2CCCCC2)[C@@H](C)CN([C@@H](C)CO)C(=O)c2cc(NS(=O)(=O)c3ccc(Cl)cc3)ccc2O1 | 103% (active) |
| N#C[C@@H]1[C@@H](c2ccc(/C=C/c3ccccc3)cc2)[C@@H](CO)N1C(=O)C1CC1 | 108% (active) |
| COc1ccc(S(=O)(=O)N2CCCCN3[C@H](C2)[C@H](c2ccc(C#CCC(C)C)cc2)[C@@H]3CO)cc1 | 98.1% (active) |
| COc1ccc(CN(C)C[C@H]2Oc3ccc(NS(=O)(=O)c4ccc(Cl)cc4)cc3CC(=O)N([C@@H](C)CO)C[C@H]2C)cc1 | 100% (active) |
| O=C(C1CCCC1)N1CCCCN2[C@@H](CO)[C@H](c3ccc(-c4cccc(F)c4)cc3)[C@@H]2C1 | 112% (active) |
| O=C(Nc1cccc(F)c1)N1CCCCN2[C@H](CO)[C@H](c3ccc(C#CC4CC4)cc3)[C@@H]2C1 | 109% (active) |
| C[C@@H](O)C#Cc1ccc([C@@H]2[C@H](CO)N3CCCCN(S(=O)(=O)c4ccccc4)C[C@@H]23)cc1 | 62.6% |
| COc1ccc(NC(=O)Nc2ccc3c(c2)C(=O)N([C@H](C)CO)C[C@@H](C)[C@H](CN(C)Cc2ccc(Cl)c(Cl)c2)OCCCC[C@@H](C)O3)cc1 | 98.8% (active) |
| C[C@H](CO)N1C[C@H](C)[C@@H](CN(C)S(=O)(=O)c2ccccc2F)Oc2ncc(C#Cc3ccccc3F)cc2C1=O | 106% (active) |
| O=C(c1cccc(F)c1)N1CCCCN2[C@H](CO)[C@H](c3ccc(-c4ccncc4)cc3)[C@H]2C1 | 95.2% (active) |
| COc1ccc(C#Cc2ccc([C@@H]3[C@@H](CO)N4CCCCN(C(=O)c5ccncc5)C[C@@H]34)cc2)cc1 | 80.6% |
